PubChem BioAssay (NCI)
The panel holds about 83,000 compounds, 20% with a hit somewhere; the sample as a whole holds those more often.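 Method: cells in 96-well plates; compound added at one concentration; 48 h incubation; percent growth measured; values under 10 scored active.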 The source made the active and inactive calls.

Assays:
Assay in all cases: NCI-60 one-dose screen, 48 h (100 = growth as untreated, 0 = no growth, -100 = all killed)
Details in all cases: 10 µM unless noted
SR leukemia = test system: SR leukemia
RPMI-8226 leukemia = test system: RPMI-8226 leukemia
OVCAR-8 ovarian = test system: OVCAR-8 ovarian
OVCAR-5 ovarian = test system: OVCAR-5 ovarian
OVCAR-4 ovarian = test system: OVCAR-4 ovarian
SK-OV-3 ovarian = test system: SK-OV-3 ovarian
IGROV1 ovarian = test system: IGROV1 ovarian
OVCAR-3 ovarian = test system: OVCAR-3 ovarian
HS 578T breast = test system: HS 578T breast
NCI/ADR-RES ovarian = test system: NCI/ADR-RES ovarian

Measured: growth

CC(C)[N+](C)(CCOC(COc1ccccc1)COc1ccccc1)C(C)C
inactive: SR leukemia 91.5% | RPMI-8226 leukemia 49.3% | OVCAR-8 ovarian 104% | OVCAR-5 ovarian 104% | OVCAR-4 ovarian 78.6% | SK-OV-3 ovarian 105% | IGROV1 ovarian 76.6% | OVCAR-3 ovarian 75.4% | HS 578T breast 105% | NCI/ADR-RES ovarian 107%

CCCNC(=O)Oc1ccc(/C(=C(\C)c2ccccc2)c2ccc(OCCN3CCCCC3)cc2)cc1
active: SR leukemia 9.19%
inactive: RPMI-8226 leukemia 57.7% | OVCAR-8 ovarian 75.3% | OVCAR-5 ovarian 78.2% | OVCAR-4 ovarian 83% | SK-OV-3 ovarian 79.3% | IGROV1 ovarian 84.8% | OVCAR-3 ovarian 75.6% | HS 578T breast 66.8% | NCI/ADR-RES ovarian 77.2%

C[C@@H]1CN(Cc2ccc(/C=C/c3n[nH]c4ccc5nc(-c6cn[nH]c6C(F)(F)F)c6c(c5c34)CCCC6)cc2)C[C@H](C)O1
active: SR leukemia 7.98% | IGROV1 ovarian 1.46% | HS 578T breast 3.34%
inactive: RPMI-8226 leukemia 34.3% | OVCAR-8 ovarian 33.4% | OVCAR-5 ovarian 19.7% | OVCAR-4 ovarian 29.9% | SK-OV-3 ovarian 22.5% | OVCAR-3 ovarian 38.2% | NCI/ADR-RES ovarian 28.7%

O=[N+]([O-])c1cccc(-c2nc(-c3ccc(Cl)cc3Cl)cn2-c2ccccc2)c1
active: SR leukemia -65% | OVCAR-8 ovarian -59.2% | OVCAR-4 ovarian -93.3% | OVCAR-3 ovarian -55.9% | HS 578T breast -38.8% | NCI/ADR-RES ovarian -1.46%
inactive: RPMI-8226 leukemia 61.7% | OVCAR-5 ovarian 12.1% | SK-OV-3 ovarian 33.4% | IGROV1 ovarian 29.7%

COc1cc(C2CC(c3cccc(Nc4ccncc4)c3)=NN2C(C)=O)cc(OC)c1OC (stereo not given)
inactive: SR leukemia 27.3% | RPMI-8226 leukemia 94.4% | OVCAR-8 ovarian 97% | OVCAR-5 ovarian 98.9% | OVCAR-4 ovarian 83.8% | SK-OV-3 ovarian 90.6% | IGROV1 ovarian 89.2% | OVCAR-3 ovarian 96.3% | HS 578T breast 86% | NCI/ADR-RES ovarian 97.9%

CCOC(=O)N1CCc2c(sc3nc4nc[nH]n4c(=O)c23)C1
inactive: SR leukemia 101% | RPMI-8226 leukemia 98.2% | OVCAR-8 ovarian 103% | OVCAR-5 ovarian 110% | OVCAR-4 ovarian 109% | SK-OV-3 ovarian 96.7% | IGROV1 ovarian 91.4% | OVCAR-3 ovarian 105% | HS 578T breast 95.8% | NCI/ADR-RES ovarian 97%

Cc1nc2sc(C(=O)Nc3cccc(Br)c3)c(N)c2cc1C(=O)c1ccc(C(F)(F)F)cc1
active: OVCAR-4 ovarian 6.24%
inactive: SR leukemia 47% | RPMI-8226 leukemia 88.6% | OVCAR-8 ovarian 72.7% | OVCAR-5 ovarian 82.3% | SK-OV-3 ovarian 91.7% | IGROV1 ovarian 73.8% | OVCAR-3 ovarian 83.2% | HS 578T breast 40.7% | NCI/ADR-RES ovarian 80.7%

COc1ccc(-c2nc(SCC(C)C)nc(N/N=C(/C)c3ccc(OC)c(OC)c3)c2C#N)cc1
inactive: SR leukemia 70.9% | RPMI-8226 leukemia 71.3% | OVCAR-8 ovarian 93.4% | OVCAR-5 ovarian 81.7% | OVCAR-4 ovarian 86.3% | SK-OV-3 ovarian 93.3% | IGROV1 ovarian 78.8% | OVCAR-3 ovarian 79.7% | HS 578T breast 76% | NCI/ADR-RES ovarian 90.2%

COc1ccccc1C(C[N+](=O)[O-])c1c(-c2ccccc2)[nH]c2cc(C)ccc12 (stereo not given)
inactive: SR leukemia 24.2% | RPMI-8226 leukemia 61.5% | OVCAR-8 ovarian 75.3% | OVCAR-5 ovarian 89.5% | OVCAR-4 ovarian 81.7% | SK-OV-3 ovarian 88.6% | IGROV1 ovarian 53.6% | OVCAR-3 ovarian 76.1% | HS 578T breast 83% | NCI/ADR-RES ovarian 50.1%

Cc1nccc2c3ccc(OCc4cn(-c5ccc(Cl)cc5)nn4)cc3n(CCCc3ccccc3)c12
inactive: OVCAR-5 ovarian 43.4% | SK-OV-3 ovarian 53.2% | IGROV1 ovarian 34% | OVCAR-3 ovarian 26.6%
active: SR leukemia -34.1% | RPMI-8226 leukemia 7.63% | OVCAR-8 ovarian -33.2% | OVCAR-4 ovarian -51.1% | HS 578T breast -35.7% | NCI/ADR-RES ovarian -44.1%

O=S(=O)(NCCCNc1nccc(-c2c(-c3ccccc3)nc3occn23)n1)c1ccc(Cl)cc1
inactive: SR leukemia 60.9% | RPMI-8226 leukemia 71.2% | OVCAR-8 ovarian 74.4% | OVCAR-5 ovarian 127% | OVCAR-4 ovarian 103% | SK-OV-3 ovarian 83% | IGROV1 ovarian 75.7% | OVCAR-3 ovarian 104% | HS 578T breast 96.7% | NCI/ADR-RES ovarian 87.8%

COc1ccc(CC(C)=C(c2ccc(OCCN(C)C)cc2)c2ccc(OCCN(C)C)cc2)cc1
active: SR leukemia -13.2%
inactive: RPMI-8226 leukemia 56.2% | OVCAR-8 ovarian 86% | OVCAR-5 ovarian 86.8% | OVCAR-4 ovarian 90.1% | SK-OV-3 ovarian 85.7% | IGROV1 ovarian 74.6% | OVCAR-3 ovarian 83.8% | HS 578T breast 74.6% | NCI/ADR-RES ovarian 86.4%

Clc1ccc(C2CC(c3cccc(Nc4ccncc4)c3)=NN2c2cc(Cl)cc(Cl)c2)cc1 (stereo not given)
inactive: RPMI-8226 leukemia 43.4% | OVCAR-5 ovarian 84.4% | OVCAR-4 ovarian 33.7% | SK-OV-3 ovarian 90.7% | IGROV1 ovarian 44.6% | OVCAR-3 ovarian 76.9% | HS 578T breast 78% | NCI/ADR-RES ovarian 68.3%
active: SR leukemia 6.05% | OVCAR-8 ovarian -7.8%

N#CSCC1CC(O)(c2ccccc2)C(c2ccccc2)C(c2ccc(F)cc2)O1 (stereo not given)
active: SR leukemia -3.15% | OVCAR-3 ovarian -84.2% | HS 578T breast -11.2%
inactive: RPMI-8226 leukemia 12.4% | OVCAR-8 ovarian 44.6% | OVCAR-5 ovarian 51.3% | OVCAR-4 ovarian 15.8% | SK-OV-3 ovarian 80.2% | IGROV1 ovarian 17.1% | NCI/ADR-RES ovarian 35.3%

N/C(=N\N=C\c1cc2ccccc2s1)N/N=C/c1cc2ccccc2s1
inactive: SR leukemia 96.8% | RPMI-8226 leukemia 99.8% | OVCAR-8 ovarian 107% | OVCAR-5 ovarian 104% | OVCAR-4 ovarian 102% | SK-OV-3 ovarian 94.3% | IGROV1 ovarian 93.7% | OVCAR-3 ovarian 107% | HS 578T breast 102% | NCI/ADR-RES ovarian 103%

Cc1ccc(-c2csc(/N=C3\C(=O)Nc4ccccc43)n2)cc1
active: SR leukemia -30.2% | RPMI-8226 leukemia -20.2% | OVCAR-3 ovarian -10.7%
inactive: OVCAR-8 ovarian 16.3% | OVCAR-5 ovarian 60.8% | OVCAR-4 ovarian 36% | SK-OV-3 ovarian 32.4% | IGROV1 ovarian 25.3% | HS 578T breast 31.2% | NCI/ADR-RES ovarian 81%

COc1ccc(C(=O)c2cc3c(N)c(C(=O)Nc4cccc(OC)c4)sc3nc2C)cc1
inactive: RPMI-8226 leukemia 15.2% | OVCAR-8 ovarian 15% | OVCAR-5 ovarian 46.8% | OVCAR-4 ovarian 49.5% | SK-OV-3 ovarian 36.5% | IGROV1 ovarian 37.6% | HS 578T breast 24.6%
active: SR leukemia -2.44% | OVCAR-3 ovarian 1.93% | NCI/ADR-RES ovarian 4.09%

FC(F)(F)c1cccc(Oc2ccc(Nc3ncnc4ccc(OCCCN5CCOCC5)cc34)cc2Cl)c1
inactive: SR leukemia 10.4% | RPMI-8226 leukemia 32% | OVCAR-8 ovarian 56.1% | OVCAR-5 ovarian 59.7% | OVCAR-4 ovarian 43.7% | SK-OV-3 ovarian 22.1% | IGROV1 ovarian 12.2% | OVCAR-3 ovarian 51.6% | HS 578T breast 72.4% | NCI/ADR-RES ovarian 49.9%

CN1CCN(c2ccc(NC3=C(Cl)C(=O)c4ncccc4C3=O)cc2C#N)CC1
active: SR leukemia 3.52% | OVCAR-4 ovarian -97.7% | IGROV1 ovarian -29.1% | OVCAR-3 ovarian -63.7%
inactive: RPMI-8226 leukemia 37.7% | OVCAR-8 ovarian 26.8% | OVCAR-5 ovarian 73.5% | SK-OV-3 ovarian 86.3% | HS 578T breast 61.4% | NCI/ADR-RES ovarian 73.1%

CC1(C)[C@H](O)CC[C@]2(C)[C@@H]1CC[C@@]13C[C@@H](CC[C@H]12)[C@@](O)(CO)C3
inactive: SR leukemia 103% | RPMI-8226 leukemia 108% | OVCAR-8 ovarian 110% | OVCAR-5 ovarian 106% | OVCAR-4 ovarian 117% | SK-OV-3 ovarian 109% | IGROV1 ovarian 113% | OVCAR-3 ovarian 112% | HS 578T breast 97.9% | NCI/ADR-RES ovarian 106%

CCNC(=S)NNC(=O)c1cc2ccc1CCc1ccc(cc1)CC2
inactive: SR leukemia 101% | RPMI-8226 leukemia 102% | OVCAR-8 ovarian 102% | OVCAR-5 ovarian 96.2% | OVCAR-4 ovarian 106% | SK-OV-3 ovarian 123% | IGROV1 ovarian 103% | OVCAR-3 ovarian 98.6% | HS 578T breast 102% | NCI/ADR-RES ovarian 101%

O=C1Nc2c(ccc(Cl)c2Cl)/C1=C/c1ccc(O)cc1
inactive: SR leukemia 42% | RPMI-8226 leukemia 78.6% | OVCAR-8 ovarian 92.3% | OVCAR-5 ovarian 90.6% | OVCAR-4 ovarian 72.9% | SK-OV-3 ovarian 86.4% | IGROV1 ovarian 42.6% | OVCAR-3 ovarian 92.9% | HS 578T breast 89% | NCI/ADR-RES ovarian 96.6%

COc1cc(/C=N/NC(=O)c2ccccc2Nc2cccc(C(F)(F)F)c2)ccc1O
active: SR leukemia -66.4%
inactive: RPMI-8226 leukemia 78.3% | OVCAR-8 ovarian 93.9% | OVCAR-5 ovarian 89.2% | OVCAR-4 ovarian 50% | SK-OV-3 ovarian 69.6% | IGROV1 ovarian 111% | OVCAR-3 ovarian 80.6% | HS 578T breast 106% | NCI/ADR-RES ovarian 75.4%

NNC(=O)/C(=C\c1ccc([N+](=O)[O-])cc1)CC(=O)c1ccc(Cl)c(Cl)c1
inactive: SR leukemia 86.7% | RPMI-8226 leukemia 91.7% | OVCAR-8 ovarian 90.9% | OVCAR-5 ovarian 87.8% | OVCAR-4 ovarian 80% | SK-OV-3 ovarian 99.9% | IGROV1 ovarian 70% | OVCAR-3 ovarian 97.2% | HS 578T breast 88.4% | NCI/ADR-RES ovarian 84.9%

CCCCCCCCCCCCCCCC(=O)OC[C@@]1(O)C[C@@]23CC[C@@H]4C(C)(C)[C@H](O)CC[C@@]4(C)[C@@H]2CC[C@H]1C3
inactive: SR leukemia 98.2% | RPMI-8226 leukemia 102% | OVCAR-8 ovarian 108% | OVCAR-5 ovarian 106% | OVCAR-4 ovarian 113% | SK-OV-3 ovarian 97.1% | IGROV1 ovarian 117% | OVCAR-3 ovarian 107% | HS 578T breast 100% | NCI/ADR-RES ovarian 106%

O=S(=O)(NCCNc1nccc(-c2c(-c3ccc(F)c(O)c3)nc3sccn23)n1)c1ccccc1
inactive: SR leukemia 35.8% | RPMI-8226 leukemia 41% | OVCAR-8 ovarian 67.6% | OVCAR-5 ovarian 115% | OVCAR-4 ovarian 92.8% | SK-OV-3 ovarian 85.9% | IGROV1 ovarian 68.9% | OVCAR-3 ovarian 81.6% | HS 578T breast 82.1% | NCI/ADR-RES ovarian 106%
